Active and inactive are the calls of the source. Unless noted, the rule behind the calls is not given here.
Key:
[1] = system: Wnt5a (protein binding on small-molecule microarray); experiment: Wnt5a binders on small-molecule microarray, primary screen, biophysical, 635/667 nm fluorescence (AID 1142); settings: 635 nm fluorescence, higher = more signal;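 note: fluorescence read at 667 nm with signal to noise per printed feature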
[2] = cell viability in Huh7 cells, primary screen, cytotoxicity control for HCV replication inhibitor project, CellTiter-Glo luminescence, basal, 48 h (AID 1143); settings: Huh7 HCV replicon, higher = more signal, called active from +8 up or from −8 down;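 note: Huh7 hepatoma cells carrying a hepatitis C replication reporter with no stimulus; test concentration not given here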
[3] = P. aeruginosa biofilm formation inhibitors, primary screen, PAO1 strain, BacTiter-Glo luminescence, LB-PBS (AID 1144); settings: 12 h, higher = more signal
[4] = CREB reporter modulators without forskolin, primary screen, cell-based, PC12, CRE-LacZ reporter, unstimulated (AID 1145); settings: no forskolin, luminescence, 4.5 h, higher = more signal, called active from +8 up or from −8 down
[5] = CREB reporter modulators under forskolin, primary screen, cell-based, PC12, CRE-LacZ reporter, forskolin-stimulated (AID 1146); settings: luminescence, 4.5 h, higher = more signal, called active from +8 up or from −8 down;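 note: PC12 cells with 6xCRE LacZ reporter stimulated by forskolin 10 µM; beta-galactosidase reporter signal reflecting CREB driven transcription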
[6] = target: Streptavidin (Streptomyces avidinii) (UniProt P22629); experiment: streptavidin binders on small-molecule microarray, primary screen, artefact control for SMM compound annotation, biophysical, 635/667 nm fluorescence (AID 1147); settings: streptavidin binding, higher = more signal;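 note: signal reflects streptavidin binding to arrayed compounds as a control protein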
[7] = small-molecule binders of probe aInhba, primary screen, biochemical, small-molecule microarray, 635/667 nm fluorescence (AID 1148); settings: higher = more signal;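 note: score merges 667nm spot fluorescence with signal-to-noise for antibody binding to printed compounds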
[8] = target: Torsin-1A (Homo sapiens) (UniProt O14656); experiment: torsin A binders from cell lysate, primary screen, small-molecule microarray, wild-type, 635/667 nm (AID 1149); settings: COS7 hTOR1A-WT lysate, 635 nm fluorescence, higher = more signal
[9] = target: Torsin-1A (Homo sapiens) (UniProt O14656); experiment: small-molecule binders of mutant TOR1A in lysate, primary screen, cell lysate, small-molecule microarray, COS7 lysate, 635/667 nm fluorescence (AID 1150); settings: COS7 hTOR1A mutant lysate, 635 nm fluorescence, higher = more signal;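 note: score pools 667 nm emission and signal to noise measuring lysate protein binding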
[10] = system: Sonic hedgehog protein (Shh); experiment: small-molecule binders of Shh protein, primary screen, biochemical, small-molecule microarray, 635/667 nm fluorescence (AID 1151); settings: small-molecule microarray binding, 635 nm fluorescence; higher = more signal;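 note: Shh protein binding to compounds spotted on small-molecule microarray slides; score combines spot fluorescence intensity with signal-to-noise across triplicate slides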
[11] = E. coli DRC41 culture turbidity changes, primary screen, E. coli filamentation inducer project, strain DRC41, OD650, 48 h (AID 1152);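 note: E. coli MC1000 strain DRC41 lacking acrAB efflux pump and sulA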; settings: E. coli DRC41 (acrAB sulA), higher = more signal, called active from +8 up or from −8 down
[12] = small-molecule binders of probe aLefty1, primary screen, biochemical, small-molecule microarray, 635/667 nm fluorescence (AID 1153); settings: higher = more signal;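 note: score merges spot fluorescence with signal-to-noise ratio from the scanned slide images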
[13] = PSAC antagonists in infected red cells, primary screen, cell-based, P. falciparum Indochina, OD700, 1 h (AID 1154); settings: P. falciparum Indochina infected RBC osmotic lysis, higher = more signal, called active from +8 up or from −8 down
[14] = PSAC antagonists in infected red cells, primary screen, cell-based, P. falciparum Indochina, OD700, 2 h (AID 1155);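 note: lysis reports solute entry through the parasite surface anion channel PSAC; channel blockers reduce lysis of infected cells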; settings: P. falciparum Indochina infected erythrocytes, osmotic lysis OD700; higher = more signal, called active from +8 up or from −8 down
[15] = osmotic lysis modulators in infected erythrocytes, primary screen, PSAC antagonist project, cell-based, P. falciparum Indochina, OD700, 3 h (AID 1156); settings: higher = more signal, called active from +8 up or from −8 down
[16] = PSAC antagonists in infected red cells, primary screen, cell-based, P. falciparum Indochina, OD700, 18 h (AID 1157); settings: P. falciparum Indochina infected erythrocytes, osmotic lysis OD700, 18 h; higher = more signal, called active from +8 up or from −8 down
[17] = modulators of S6 phosphorylation in cells, primary screen, cell-based, A549, cytoblot, luminescence, serum-stimulated (AID 1158); settings: A549 phospho-S6 cytoblot, 5 h, higher = more signal;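 note: serum-stimulated A549 lung adenocarcinoma cells; signal is phosphorylated S6 detected by cytoblot immunostaining with HRP secondary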
[18] = target: NADPH oxidase 2 (Homo sapiens) (UniProt P04839); experiment: NOX2-dependent H2O2 signal modulators, primary screen, NOX inhibitor project, cell-based, HEK293-NOX2, PMA-stimulated, Amplex Red fluorescence (AID 1159); settings: 45 min, higher = more signal, called active from +8 up or from −8 down; note: test concentration not given here
[19] = target: NADPH oxidase 4 (Homo sapiens) (UniProt Q9NPH5); experiment: NOX4-dependent H2O2 signal modulators, primary screen, NOX inhibitor project, cell-based, HEK293-NOX4, tetracycline-induced, Amplex Red fluorescence (AID 1160); settings: 45 min, higher = more signal, called active from +8 up or from −8 down
[20] = target: NADPH oxidase 5 (Homo sapiens) (UniProt Q96PH1); experiment: NOX5-dependent H2O2 signal modulators, primary screen, NOX inhibitor project, cell-based, HEK293-NOX5, Amplex Red fluorescence (AID 1161); settings: HEK293-NOX5, ionomycin, 45 min, higher = more signal
Chain of NADPH oxidase 5 (Homo sapiens) (Q96PH1 whole entry, looked up): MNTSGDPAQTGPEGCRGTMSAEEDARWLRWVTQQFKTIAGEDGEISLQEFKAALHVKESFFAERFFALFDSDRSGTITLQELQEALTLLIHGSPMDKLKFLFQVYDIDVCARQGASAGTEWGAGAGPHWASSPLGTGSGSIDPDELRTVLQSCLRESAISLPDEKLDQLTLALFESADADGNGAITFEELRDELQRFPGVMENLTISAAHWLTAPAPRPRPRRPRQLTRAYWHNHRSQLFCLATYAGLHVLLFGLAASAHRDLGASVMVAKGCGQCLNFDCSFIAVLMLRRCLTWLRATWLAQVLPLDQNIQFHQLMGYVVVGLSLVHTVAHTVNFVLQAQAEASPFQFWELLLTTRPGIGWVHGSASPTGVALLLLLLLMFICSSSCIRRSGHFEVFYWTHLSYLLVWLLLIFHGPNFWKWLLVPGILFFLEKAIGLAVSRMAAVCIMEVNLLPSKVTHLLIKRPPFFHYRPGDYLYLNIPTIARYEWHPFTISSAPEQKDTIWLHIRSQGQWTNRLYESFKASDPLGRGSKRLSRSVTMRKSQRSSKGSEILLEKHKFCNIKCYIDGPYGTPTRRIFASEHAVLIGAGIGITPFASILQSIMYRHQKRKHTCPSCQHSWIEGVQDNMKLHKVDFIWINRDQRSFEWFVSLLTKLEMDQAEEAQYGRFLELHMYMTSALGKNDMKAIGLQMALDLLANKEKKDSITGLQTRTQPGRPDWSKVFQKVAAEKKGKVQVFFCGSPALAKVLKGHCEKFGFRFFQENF

Chain of Torsin-1A (Homo sapiens) (O14656 whole entry, looked up): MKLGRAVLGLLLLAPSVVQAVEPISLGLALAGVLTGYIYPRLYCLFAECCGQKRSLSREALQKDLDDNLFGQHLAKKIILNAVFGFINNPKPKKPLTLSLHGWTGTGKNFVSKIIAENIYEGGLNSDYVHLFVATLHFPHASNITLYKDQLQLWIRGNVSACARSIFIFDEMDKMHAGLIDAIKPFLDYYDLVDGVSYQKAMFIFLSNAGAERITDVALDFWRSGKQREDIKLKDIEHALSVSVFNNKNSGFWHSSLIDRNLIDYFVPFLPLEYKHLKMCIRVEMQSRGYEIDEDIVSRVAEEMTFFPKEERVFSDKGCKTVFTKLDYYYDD
Chain of NADPH oxidase 4 (Homo sapiens) (Q9NPH5 whole entry, looked up): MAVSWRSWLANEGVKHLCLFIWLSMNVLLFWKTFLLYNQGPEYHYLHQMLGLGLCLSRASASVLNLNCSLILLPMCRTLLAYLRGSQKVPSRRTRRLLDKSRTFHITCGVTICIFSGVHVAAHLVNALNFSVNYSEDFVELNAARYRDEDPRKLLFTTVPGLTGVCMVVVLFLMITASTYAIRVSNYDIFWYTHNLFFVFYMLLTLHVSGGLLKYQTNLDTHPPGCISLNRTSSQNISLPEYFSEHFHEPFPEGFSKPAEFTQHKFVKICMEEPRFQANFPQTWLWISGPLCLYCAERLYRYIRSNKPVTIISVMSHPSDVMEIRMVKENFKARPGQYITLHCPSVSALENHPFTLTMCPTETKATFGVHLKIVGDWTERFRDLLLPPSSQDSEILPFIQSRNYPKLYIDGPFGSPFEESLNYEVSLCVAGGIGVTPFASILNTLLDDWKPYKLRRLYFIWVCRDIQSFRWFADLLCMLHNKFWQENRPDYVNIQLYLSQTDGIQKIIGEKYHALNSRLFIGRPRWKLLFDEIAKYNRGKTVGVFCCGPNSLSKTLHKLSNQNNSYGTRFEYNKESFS
Chain of Streptavidin (Streptomyces avidinii) (P22629 whole entry, looked up): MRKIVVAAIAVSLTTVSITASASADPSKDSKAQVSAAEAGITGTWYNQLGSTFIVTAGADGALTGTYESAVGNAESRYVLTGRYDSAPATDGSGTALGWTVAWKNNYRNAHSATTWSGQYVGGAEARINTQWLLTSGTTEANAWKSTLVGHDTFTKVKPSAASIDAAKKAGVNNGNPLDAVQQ
Chain of NADPH oxidase 2 (Homo sapiens) (P04839 whole entry, looked up): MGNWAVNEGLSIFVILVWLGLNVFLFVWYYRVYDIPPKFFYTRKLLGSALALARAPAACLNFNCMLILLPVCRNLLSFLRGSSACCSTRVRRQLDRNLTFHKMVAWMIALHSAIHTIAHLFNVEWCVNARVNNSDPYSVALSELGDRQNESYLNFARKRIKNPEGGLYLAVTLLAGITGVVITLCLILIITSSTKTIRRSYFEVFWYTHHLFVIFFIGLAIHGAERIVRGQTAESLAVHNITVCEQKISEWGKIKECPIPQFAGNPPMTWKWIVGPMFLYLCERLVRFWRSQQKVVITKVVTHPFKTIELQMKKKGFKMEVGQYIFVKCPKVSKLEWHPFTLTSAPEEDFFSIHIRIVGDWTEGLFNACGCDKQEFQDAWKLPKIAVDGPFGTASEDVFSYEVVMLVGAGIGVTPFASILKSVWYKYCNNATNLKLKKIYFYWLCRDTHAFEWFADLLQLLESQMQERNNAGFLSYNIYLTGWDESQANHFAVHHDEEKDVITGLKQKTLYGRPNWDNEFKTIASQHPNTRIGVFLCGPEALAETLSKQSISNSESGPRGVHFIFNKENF

Row | SMILES | composite z-score [1] | z-score [2] | z-score [3] | z-score [4] | z-score [5] | composite z-score [6] | composite z-score [7] | composite z-score [8] | composite z-score [9] | composite z-score [10] | z-score [11] | composite z-score [12] | z-score [13] | z-score [14] | z-score [15] | z-score [16] | z-score [17] | z-score [18] | z-score [19] | z-score [20]
1 | NC(=O)[C@H]1[C@@H]2C(=O)O[C@@H](c3ccccc3)[C@@H](c3ccccc3)N2[C@@H](c2ccc(O)cc2)[C@]12C(=O)Nc1ccccc12 | -0.355 | -0.0816 (inactive) | 0.191 (inactive) | -0.141 (inactive) | 0.272 (inactive) | -1.08 | -0.128 | -1.54 | -1.73 | -0.96 | -0.261 (inactive) | -0.18 | 3.33 (inactive) | 1.23 (inactive) | 0.217 (inactive) | 0.515 (inactive) | -0.471 | -0.741 (inactive) | -0.988 (inactive) | 0.572
2 | CCCCC(=C=CC[C@H](O)c1ccc(OCCO)cc1)C[C@H](O)c1cc(Cl)cc(Cl)c1O | -0.223 | -0.849 (inactive) | -0.145 (inactive) | 7.85 (inactive) | -0.218 (inactive) | 0.315 | -0.15 | 0.296 | 0.51 | 0.646 | -0.118 (inactive) | 0.13 | 21.2 (active) | 5.19 (inactive) | 1.56 (inactive) | 1.73 (inactive) | -0.476 | 0.51 (inactive) | -0.667 (inactive) | -1.49
3 | Cc1ccc(S[C@]2(C(=O)NCc3ccccc3)CC(=O)N(Cc3cc(C(F)(F)F)cc(C(F)(F)F)c3)[C@@H]2c2ccc(CO)cc2I)cc1 | -0.309 | -1.24 (inactive) | -0.314 (inactive) | 0.479 (inactive) | 0.279 (inactive) | -0.649 | -0.0523 | -0.199 | -0.298 | -0.757 | 1.66 (inactive) | 0.0903 | 3.13 (inactive) | 0.769 (inactive) | -0.0654 (inactive) | 0.598 (inactive) | 0.209 | 1.69 (inactive) | -1.24 (inactive) | 1.28
4 | COCCOC(=O)N1C(=O)[C@@]2(c3cc(C#CCCO)ccc31)[C@H](C(N)=O)[C@H]1C(=O)O[C@H](c3ccccc3)[C@H](c3ccccc3)N1[C@@H]2c1ccc(OCCO)cc1 | 0.622 | -0.869 (inactive) | -0.402 (inactive) | -0.141 (inactive) | -0.087 (inactive) | 0.438 | 0.0391 | 1.47 | 0.684 | 1.36 | -0.138 (inactive) | 0.157 | 23.4 (active) | 5.49 (inactive) | 1.88 (inactive) | 1.3 (inactive) | 0.388 | 1.78 (inactive) | 1.1 (inactive) | 0.785
5 | C=C(CCCC)C(=O)CC[C@@H](OC(=O)c1cccnc1)c1ccc(OCCO)cc1 | 1.08 | -2.32 (inactive) | 0.383 (inactive) | 11.5 (active) | 1.62 (inactive) | -0.444 | 0.0857 | 1.12 | 0.507 | 2.35 | -0.704 (inactive) | 0.178 | 20.2 (active) | 4.63 (inactive) | -0.367 (inactive) | 0.774 (inactive) | -0.58 | -1.3 (inactive) | -0.918 (inactive) | -1.39
6 | COc1ccc([Si](C)(C)[C@H]2[C@H](CCO)O[C@@]3(C(=O)N(Cc4ccc(N5C(=O)c6ccccc6Oc6ccccc65)cc4)c4ccccc43)[C@@H]2C)cc1 | -0.154 | -5.43 (inactive) | -1.75 (inactive) | 0.222 (inactive) | -0.986 (inactive) | -0.446 | -0.0762 | -1.08 | -0.889 | 1.13 | 0.157 (inactive) | 0.0211 | 4.29 (inactive) | 2.83 (inactive) | -1.44 (inactive) | 1.38 (inactive) | 0.211 | -0.681 (inactive) | 2.36 (inactive) | 1.9
7 | O=C(O)[C@@H]1C[C@@H]2C(=O)N3CCC[C@H]3C(=O)N2[C@@H]1c1cccc(OCCO)c1 | 1.25 | -0.0592 (inactive) | 1.36 (inactive) | 0.143 (inactive) | -0.382 (inactive) | 3.76 | 1.95 | 2.99 | 2.12 | 2.02 | 0.807 (inactive) | 2.57 | 2.94 (inactive) | 0.591 (inactive) | -1.77 (inactive) | 0.35 (inactive) | 0.132 | 1.29 (inactive) | 0.355 (inactive) | 1.59
8 | NC(=O)N1C(=O)C2C(C1=O)C1C=C(CCCO)C2C(C2CC2)N1Cc1cccc(OC(F)(F)F)c1 (stereo not given) | -0.352 | -0.458 (inactive) | 1.35 (inactive) | 0.522 (inactive) | 1.62 (inactive) | -0.439 | -0.182 | 1.51 | 1.59 | 0.393 | -0.778 (inactive) | -0.195 | 1.03 (inactive) | 0.275 (inactive) | -0.351 (inactive) | 0.161 (inactive) | -0.898 | 0.699 (inactive) | -0.685 (inactive) | -0.738
9 | COc1ccc([Si](C)(C)[C@@H]2[C@@H](CC(=O)N3Cc4ccccc4C[C@H]3CO)O[C@]3(C(=O)N(Cc4ccc(N5CCC5=O)cc4)c4ccccc43)[C@H]2C)cc1 | 0.159 | -3.32 (inactive) | -1.1 (inactive) | 0.409 (inactive) | -0.448 (inactive) | 0.673 | -0.167 | -0.191 | 0.585 | 1.74 | 0.238 (inactive) | 0.0253 | 5.02 (inactive) | 1.31 (inactive) | 0.538 (inactive) | 1.14 (inactive) | 0.0933 | 0.669 (inactive) | 0.841 (inactive) | 2.36
